Screening data from PubChem.
Hits are enriched below; roughly 19% of the tested compounds scored in any of these assays.
KB-3-1 cytotox = kills parental KB-3-1 adenocarcinoma cells | KB-3-1 viability, CellTiter-Glo ATP luminescence, 72 h | Potency, µM (highest dose often 46.1 µM), usual class: cytotoxic | 1.4% of 400,000 active | AID 1347075; also: nearly all actives have a fitted effect of over 60% in size
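Using CellTiter-Glo luminescence, growth of non-resistant KB-3-1 adenocarcinoma cells is assessed 72 h after pin-tool compound addition at 37 °C. Normalized responses across the concentration series yield fitted curves.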
KB-V1 cytotox = kills drug-selected multidrug resistant KB-V1 cells; KB-V1 MDR cells viability, CellTiter-Glo, 72 h; Potency, µM (series often up to 46.1 µM), most hits filed as cytotoxic; 3.4% of 400,000 active; AID 1347076; also: nearly all actives have a fitted effect of over 60% in size
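qHTS viability screen in drug-selected KB-V1 MDR cells: 72 h compound treatment at 37 degrees C, ATP luminescence end point.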
DT40 TDP1 CPT = growth inhibition of DT40 Tdp1-/-;hTDP1 cells with camptothecin (screen for TDP1 inhibitors) | AID 686979 | Potency, µM (titrated, usually from 46.2 µM), for the others: at the top dose activity change, negative = growth inhibition, usual class: inhibitors | 12% of 420,000 active | chicken DT40 Tdp1-/-;hTDP1 cells + 20 nM CPT, ATP luminescence, 48 h; also: nearly all actives have a fitted effect of over 55% in size
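Chicken DT40 Tdp1-/- cells stably complemented with human TDP1 were seeded at 400 cells/well in medium containing 20 nM camptothecin, exposed to pin-transferred compounds, and grown at 37 °C for at least 48 hr. Viability was read as ATP luminescence.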
HT1080NT lethal = kills 2HG-producing HT-1080-NT fibrosarcoma cells | HT-1080-NT fibrosarcoma viability, CellTiter-Glo ATP luminescence, 48 h | Potency, µM (doses to about 46.1 µM), inactives show top-dose activity, negative = less viability, actives largely listed as cytotoxic | 1.6% of 360,000 active;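 also: NT is the 2HG producing partner of a matched IDH1 knockdown line; 0% = DMSO-treated cells and -100% = media-only wells without cells; nearly all actives have a fitted effect of over 55% in size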
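Read-out is CellTiter-Glo luminescence after 10 minutes at room temperature, following 48 hours' compound treatment of HT-1080-NT cells (750 cells/well, RPMI, 5% FBS, 37 degrees C).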
TDP1 cell noCPT = qHTS for Inhibitors of human tyrosyl-DNA phosphodiesterase 1 (TDP1): qHTS in cells in absence of CPT; DT40 Tdp1-/- hTDP1 cells, no CPT, ATP luminescence, 48 h; Potency, µM (top dose mostly 46.2 µM), inactives show top-dose activity change, negative = growth inhibition, actives largely listed as inhibitors; 15% of 420,000 active; AID 686978, 2013; also: nearly all actives have a fitted effect of over 55% in size
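Luminescent ATP content (CellTiter-Glo) served as the growth readout. Knockout chicken DT40 cells expressing human TDP1 were exposed to compounds without camptothecin for a minimum 48 hr at 37 °C.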
HT1080 IDH1KD tx = kills HT-1080 cells with IDH1 knockdown | Potency, µM (highest dose often 46.1 µM), inactives show top-dose activity, negative = toxicity, actives largely listed as cytotoxic | 2% of 360,000 active | HT-1080 IDH1 knockdown viability, ATP luminescence, 48 h;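 also: 0% = DMSO wells and -100% = cell-free medium wells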
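Assay cells: HT-1080 with IDH1 knockdown, 750 per well, RPMI/5% FBS. Exposure: 48 h at 37 °C following 2 h pre-incubation. Read: CellTiter-Glo luminescence; fitted concentration-response, curve class assigned.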
* = called active by the depositor; i = inactive; ? = inconclusive; · = no result given; [ ] = remark or other dose. Calls follow the shape of the dose curve; as a rule, active = well fitted curve in the direction sought with a large enough effect; inconclusive = small, poorly fitted or top-dose-only effect, or another doubt; inactive = no such curve, though single readings can be large; an effect the other way counts as inactive or inconclusive. Unless noted, % is scaled to controls: 0 for no effect and ±100 for the full control effect; potency is read from the fitted curve at half-maximal effect.

SMILES | KB-3-1 cytotox | KB-V1 cytotox | DT40 TDP1 CPT | HT1080NT lethal | TDP1 cell noCPT | HT1080 IDH1KD tx
COc1cc(OC)cc(-c2ncc3ccccn23)c1 | 21µM* | ? | ? | -3% | ? | -20%
COc1cccc(NC(=O)CN(C)C(=O)c2ccc(N3CCCCC3)c([N+](=O)[O-])c2)c1 | i | ? | ? | -8% | ? | -4%
N#CC(C#N)=C1C=C2C=C(N3CCCCC3)CCC2CC1 (stereo not drawn) | i | ? | 26µM* | 1% | 21µM* | 4%
Cc1cc(C)n(-c2nc(SCCN3CCOCC3)c3c4c(sc3n2)CCCC4)n1 | ? | i | -32% | -6% | 21µM* | -20%
COc1ccc(Cl)c(-c2cc(C(=O)NCc3ccc(C(F)(F)F)cc3)[nH]n2)c1 | i | ? | 16µM* | -18% | ? | -12%
O=C(NCc1cccnc1)c1cccc(S(=O)(=O)Nc2ccc(F)cc2)c1 | i | i | ? | -5% | ? | -14%
Clc1ccc2oc(-c3ccccc3)cc(=NCCCN3CCOCC3)c2c1 | ? | 21µM* | ? | ? | ? | ?
Cn1c(N)c(C(=O)COC(=O)c2cc(C3CC3)nc3ccccc23)c(=O)n(Cc2ccccc2)c1=O | i | i | -27% | -7% | -25% | -22%
COc1cc(/C=C(\C#N)c2nc3ccccc3[nH]2)cc(Br)c1OCc1ccccc1 | i | i | 18µM* | ? | 21µM* | ?
Cc1cc(C)n2nc(-c3cccnc3)nc2n1 | i | ? | 4% | 7% | -12% | 8%
COc1cc(CNCCN2CCOCC2)ccc1OCc1cccc(Cl)c1 | i | i | ? | ? | 16µM* | ?
CCOC(=O)c1ccc(N2CCN(c3cc(C)ccc3C)CC2)c(NC(=O)Nc2ccccc2)c1 | · | · | 5.8µM* | · | 2.9µM* | ·
CC(=O)c1c(C)[nH]c(C(=O)Nc2ccccc2N2CCOCC2)c1C | i | i | ? | -3% | ? | -1%
COCCNC(=O)C1(C)CCN(C(=O)/C=C/c2ccccc2)C1 (stereo not drawn) | i | i | -17% | 14% | 0% | 16%
O=C(NCC(c1ccc2c(c1)OCO2)N1CCN(c2ccccc2)CC1)c1ccccc1F (stereo not drawn) | · | · | 7.3µM* | · | 12µM* | ·
O=C1c2ccccc2S(=O)(=O)c2cc(N3CCN(c4ccccc4)CC3)ccc21 | i | ? | ? | 5% | 16µM* | -1%
Cc1c(C(=O)NCc2ccccc2Cl)sc2nc[nH]c(=O)c12 | i | i | -24% | · | -26% | ·
CC(C)C(C)(C#N)NC(=O)COC(=O)C1CCN(S(=O)(=O)c2ccc3c(c2)OCCO3)CC1 (stereo not drawn) | i | i | 2% | 8% | 7% | 24%
Cc1ccc(-c2nnc(N3CCCCCC3)c3ccccc23)cc1 | 23µM* | ? | ? | -8% | 16µM* | 0%
CC(C)(C)C1CCC2(CC1)NC(=S)N(c1ccccc1)N2 (stereo not drawn) | ? | i | ? | ? | ? | 5.8µM*
Cc1occc1-c1nnc(SCC(=O)NCCc2ccccc2)n1Cc1ccccc1 | i | ? | ? | -18% | 21µM* | -10%
CN(C)CCCN(C(=O)c1cc2ccccc2oc1=O)c1nc2c(F)cccc2s1 | i | i | -9% | 6% | -26% | 2%
COCCn1c(=NC(=O)CSCC(=O)NC2CCCCC2)sc2cc(OC)ccc21 | ? | 2.9µM* | 23µM* | -2% | 21µM* | -2%
Cc1cccc2cc(C(c3nnnn3Cc3ccccc3)N3CCCc4ccccc43)c(=O)[nH]c12 (stereo not drawn) | i | i | 13µM* | 0% | 16µM* | -1%
COCCNC(=O)c1cc(-c2cccnc2)nc2ccc(Br)cc12 | i | i | ? | 4% | ? | 2%
SMILES | KB-3-1 cytotox | KB-V1 cytotox | DT40 TDP1 CPT | HT1080NT lethal | TDP1 cell noCPT | HT1080 IDH1KD tx
CCCC(=O)Nc1ccc2c(c1)nc(CN1CCN(C(=O)OCC)CC1)n2C | i | i | 0% | 3% | -6% | -3%
O=C(CCC(=O)N/N=C/c1cc(Cl)cc(Cl)c1O)NCc1ccccc1 | i | i | ? | -24% | 23µM* | -5%
COc1ccc(CCNC(=O)c2nnn(-c3cc(C)cc(C)c3)c2N)cc1OC | i | ? | 15µM* | -3% | ? | -4%
CCOC(=O)C1CCN(S(=O)(=O)c2cn(C)cn2)CC1 | i | i | -3% | 19% | -1% | 22%
Clc1ccc(-c2csc(NNC3=NCCCCC3)n2)cc1 | ? | i | ? | -2% | 16µM* | -5%
CCCCn1c(=NC(=O)c2cc3ccccc3o2)c(C(=O)OCC)cc2c(=O)n3ccccc3nc21 | i | i | -19% | · | -1% | ·
CC(C)C[C@@H](CN1CCCC1CN1C(=S)NC[C@@H]1Cc1ccc(O)cc1)N1C[C@H](Cc2ccc(O)cc2)N(CC2CCCCCC2)C1=S (stereo partly drawn) | ? | ? | 15µM* | 23µM* | 8.2µM* | ?
CCOc1ccc(/C=C/C(=O)Nc2cccc(C(C)=O)c2)cc1 | i | ? | -85% | 7% | 0.58µM* | 1%
COc1ccc(-c2sc3ccccc3c2/C=C/c2ccncc2)cc1 | ? | i | ? | ? | 16µM* | ?
CN(Cc1nc2ccccc2n1C)S(=O)(=O)c1ccc(Cl)cc1 | i | i | ? | -4% | 26µM* | -2%
COc1cc(-c2cc(C)c3cccc(OC)c3n2)cc2c1OCCN(C(=O)CC1NC(=O)c3ccccc31)C2 (stereo not drawn) | · | · | -14%[9.04 µM] | · | -14% | ·
CCN(CC)CCCNc1nc(CN2CCOCC2)nc2sc3c(c12)CCC3 | i | i | 13% | ? | 1% | -13%
